CYP2C9 activ – increases human cytochrome P450 2C9 activity; P11712; AID 1024; recombinant CYP2C9, luciferin-H conversion, luminescence; stronger effect = higher value; factor 1 = untreated enzyme, 0 = blocked; hit rate 1.4% among 96,000; activation factor at 5 µM;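 active = activation factor of 2 or more for CYP2C9 at a 5 µM dose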
Target sequence (P11712 whole entry, looked up): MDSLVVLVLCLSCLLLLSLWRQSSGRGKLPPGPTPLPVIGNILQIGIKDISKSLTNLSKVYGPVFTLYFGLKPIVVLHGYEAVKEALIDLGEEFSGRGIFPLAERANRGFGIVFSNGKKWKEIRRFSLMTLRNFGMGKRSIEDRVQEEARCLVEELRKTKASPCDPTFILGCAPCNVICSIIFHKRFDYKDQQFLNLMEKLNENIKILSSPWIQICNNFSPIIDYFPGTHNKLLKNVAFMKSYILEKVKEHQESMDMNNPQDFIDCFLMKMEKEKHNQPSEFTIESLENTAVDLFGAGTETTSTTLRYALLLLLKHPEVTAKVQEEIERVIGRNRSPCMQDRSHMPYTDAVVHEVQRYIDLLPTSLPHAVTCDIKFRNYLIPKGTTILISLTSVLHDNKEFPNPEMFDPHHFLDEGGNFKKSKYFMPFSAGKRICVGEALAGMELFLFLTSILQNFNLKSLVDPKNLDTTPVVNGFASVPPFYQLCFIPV
CYP2C9 inh – human CYP2C9 inhibition; P11712; CYP2C9 Supersomes, luciferin-H conversion, luminescence; inhibition, % at 5 µM; hit rate 20% among 96,000; AID 777;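 active = blocking of liver enzyme CYP2C9 beyond about 50% at 5 µM, limit read from the data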
CYP2C19 act – cytochrome P450 2C19 (human) activation; P33261; recombinant CYP2C19, luciferin-H EGE luminescence; stronger effect = higher value; 0 = fully inhibited enzyme, 1 = untreated enzyme; activation factor at 5 µM; 96,000 tested, under 10 active;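 active = activation factor of at least 2 at 5 µM in the primary screen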
Measles CPE – protection of cells from measles virus; AID 841; hit rate 1.5% among 140,000; protection (pct of control), % at 4 µM; Measles virus-infected cells, CPE protection, absorbance; in the data active = protection mostly above about 24%, no sharp cut-off; inactive = mostly below about 26%
CYP2C19 inhib – blocks human cytochrome P450 2C19; P33261; CYP2C19 Supersomes, luciferin-H EGE luminescence, 30 min; inhibition, % at 5 µM; hit rate 21% among 96,000; AID 778;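 active = CYP2C19 inhibition above a set limit at 5 µM in the primary screen, cut at about 50% in these data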
Each line names hits and unclear results; the compound was inactive in the other large screens. Only some compounds are listed: those with a hit (about 22% of all), similar ones and a draw of the others.

O=C(COc1ccccc1)Nc1cccc(-c2nnc(-c3ccccc3)o2)c1	CYP2C9 inh 53 (no result: Measles CPE)
COc1ccc(NC(=S)NCCc2ccc(F)cc2)c(OC)c1	none (no result: CYP2C9 activ, CYP2C9 inh, CYP2C19 act, CYP2C19 inhib)
COc1cc(S(=O)(=O)NCc2ccccc2)ccc1Br	none (no result: CYP2C9 activ, CYP2C9 inh, CYP2C19 act, CYP2C19 inhib)
CCOc1ccc(S(=O)(=O)Nc2cc(C)ccn2)c2ccccc12	Measles CPE 47
CCOC(=O)Cc1[nH]nc2c1C(c1ccoc1)C(C#N)=C(N)O2 (stereo not drawn)	CYP2C19 inhib 77.2
Cc1ccc(C2CC(c3ccccc3Cl)n3nc(N)nc3N2)cc1 (stereo not drawn)	none
CC(c1nnnn1C(C)(C)C)N(Cc1cccnc1)Cc1ccccc1Cl (stereo not drawn)	CYP2C9 inh 57, CYP2C19 inhib 99
O=C(NCc1cccnc1)c1cc(-c2ccccc2)on1	none
CC1=C(C(=O)OC(C)C)C(C)NC(=O)N1 (stereo not drawn)	none
Cn1cccc1Cc1nnc(SCC(=O)Nc2ccccc2)n1-c1ccc(F)cc1	none
CSc1nc2ccc(S(N)(=O)=O)cc2s1	none (no result: CYP2C9 activ, CYP2C9 inh, CYP2C19 act, CYP2C19 inhib)
CC(=O)Nc1ccc(S(=O)(=O)NCCSCc2c(Cl)cccc2Cl)cc1	CYP2C9 inh 77, CYP2C19 inhib 73
CC(SC1=NCCS1)C(=O)Nc1nnc(-c2ccc(Br)cc2)s1 (stereo not drawn)	CYP2C9 inh 57
CCOc1cc(CNCCCN2CCOCC2)ccc1OCC(=O)Nc1cccc2ccccc12	none
CC12CCC(c3c(C(=O)Nc4nccs4)nn(-c4ccccc4)c31)C2(C)C (stereo not drawn)	CYP2C9 inh 74
CCN1CCN(C(=S)NCCc2ccccc2)CC1	none
CC(C)Oc1ccccc1C1CC(=O)Nc2cc3c(cc21)OCCO3 (stereo not drawn)	CYP2C9 inh 96, CYP2C19 inhib 96
CCc1cccc(C)c1NC(=O)CN1C(=O)c2ccccc2S1(=O)=O	CYP2C19 inhib 77.1
O=C(O)c1ccc(Cl)c(S(=O)(=O)N2CCCCCC2)c1	none
CCCN(Cc1cc2cc(OC)ccc2[nH]c1=O)C(=O)c1ccncc1	CYP2C19 inhib 68
CCCSc1nnc(CSc2nc3ccccc3s2)n1-c1ccccc1	CYP2C9 inh 70, CYP2C19 inhib 55
CCNC(=O)Cn1cc(C#N)c2ccccc21	none (no result: CYP2C9 activ, CYP2C9 inh, CYP2C19 act, CYP2C19 inhib)
Cc1ccc(C)c(SCC(=O)OCC(=O)c2ccco2)c1	none
COc1ccc(Oc2c(C)oc3c(CN4CCOCC4)c(O)ccc3c2=O)cc1	Measles CPE 34.5
CC1(C)N(OCc2ccccc2)C(=O)C(=O)N(OCc2ccccc2)C1(C)C	none
O=C(CSc1nnc(-c2ccccn2)n1Cc1ccccc1)N1CCCC1	none
CC1CN(S(=O)(=O)c2ccc(Cl)c(C(F)(F)F)c2)CC(C)O1 (stereo not drawn)	CYP2C9 activ 2.3
Cc1nc(NCCCn2ccnc2)c2oc3ccccc3c2n1	CYP2C9 inh 96, CYP2C19 inhib 85
CC1CN(c2nc3c(c(=O)n(Cc4ccc(Cl)c(Cl)c4)c(=O)n3C)n2C)CC(C)O1 (stereo not drawn)	none
CCOC(=O)c1sc2ncn(C(C)C(=O)OCC)c(=O)c2c1C (stereo not drawn)	CYP2C9 inh 75, CYP2C19 inhib 81
Cc1ccc(NS(=O)(=O)c2ccc(N3C(=O)CCC3=O)cc2)cc1	CYP2C19 inhib 64
O=C(O)CSC1c2ccccc2C(=O)N1Cc1ccccc1 (stereo not drawn)	none
COC(=O)c1cc(OC)c(OC)cc1NC(=S)N1CCN(c2ccccc2)CC1	CYP2C9 inh 54, CYP2C19 inhib 100
COc1cc(NC(=O)Cn2c(-c3cncs3)nc3ccccc32)cc(OC)c1OC	CYP2C9 inh 56
Cn1cccc1Cc1nnc(SCC(=O)Nc2ccc(F)cc2)n1-c1ccc(F)cc1	none
Cc1noc(C)c1C(=O)Nc1sc(C)c(C)c1C#N	CYP2C9 inh 62
COC(=O)c1ccc(-c2ccco2)n1Cc1cccc(C)c1	CYP2C9 inh 81.1, CYP2C19 inhib 59.6
O=C(CSc1nnc(CNC(=O)c2cccs2)o1)c1ccc(Cl)cc1	none
CNC(=O)COC(=O)c1cc(NC(=O)c2ccco2)c(OC)c(OC)c1	CYP2C9 inh 54
Cc1noc(C)c1C(=O)Nc1sc2c(c1C(N)=O)CCC2	none
Cn1c(CSc2nc3ccc(Br)cc3[nH]2)nc2ccccc21	CYP2C19 inhib 82
COc1ccc(-n2c(Cc3cccn3C)nnc2SCC(=O)Nc2cccc(F)c2)cc1	CYP2C9 inh 50, CYP2C19 inhib 51
COc1cc(/C=N/NC(=O)CCc2c(C)n[nH]c2C)cc(OC)c1OC	CYP2C19 inhib 55
COCc1[nH]nc2c1C(c1ccccc1F)C(C#N)=C(N)O2 (stereo not drawn)	none
OC(Cn1cncn1)c1ccc(Cl)cc1 (stereo not drawn)	CYP2C9 inh 58.2, CYP2C19 inhib 95.1
O=C1c2ccccc2C(=O)N1CC1CCCO1 (stereo not drawn)	none
Cc1ccc(NC(=O)c2snc3ccc(Cl)cc23)cc1C	none (no result: CYP2C9 activ, CYP2C9 inh, CYP2C19 act, CYP2C19 inhib)
COc1cccc(NC(=O)CCSc2ccc3ccccc3n2)c1	none (no result: CYP2C9 activ, CYP2C9 inh, CYP2C19 act, CYP2C19 inhib)
CCOC(=O)N1CCN(S(=O)(=O)c2ccc(C)c(C)c2C)CC1	CYP2C19 inhib 99
Cc1cc(S(=O)(=O)NCCN2CCOCC2)c(C)s1	none
COc1ccc(C(=O)OCC(=O)Nc2ccc(F)c(F)c2F)cc1OC	none
CC(=O)C(C)Oc1ncn(-c2ccccc2)n1 (stereo not drawn)	none
O=S(=O)(Nc1cccc(-c2nc3cccnc3s2)c1)c1ccc2c(c1)OCCO2	CYP2C9 inh 85
COC(=O)c1ccc(C(=O)OC)c(NC(=S)N2CCN(c3ccccc3F)CC2)c1	none (no result: CYP2C9 activ, CYP2C9 inh, CYP2C19 act, CYP2C19 inhib)
O=C(CSc1nc2ncc(Br)cc2[nH]1)Nc1ccc2c(c1)OCO2	CYP2C9 inh 96, CYP2C19 inhib 72
Cc1cc(=O)n2[nH]c(COc3ccccc3)nc2n1	none
COC(=O)c1ccccc1S(=O)(=O)N(CCCN1CCOCC1)Cc1cccs1	none (no result: CYP2C9 activ, CYP2C9 inh, CYP2C19 act, CYP2C19 inhib)
CNC(=S)N(Cc1ccc2c(c1)OCO2)C1CC(=O)N(c2ccc(F)cc2)C1=O (stereo not drawn)	CYP2C9 inh 76, CYP2C19 inhib 92
Cc1nc(CN2CCN(C(=O)NC3(c4ccccc4)CC3)CC2)cs1	none
CCC1(c2ccccc2)NC(=O)N(CC(=O)Nc2ccc3c(c2)OCO3)C1=O (stereo not drawn)	none
CCOc1ccc(NC(=O)C2CC(C)=C(C)CC2C(=O)O)cc1 (stereo not drawn)	none
Cc1ccc(NC(=O)/C(=C\c2ccc3c(c2)OCO3)NC(=O)c2ccco2)cc1	CYP2C9 inh 84
CC(=O)Nc1ccc(S(=O)(=O)Nc2ccc(N3CCOCC3)cc2)cc1	CYP2C19 inhib 90
CCC1CCCCN1CCCNC(=O)c1cn(CC(C)C)c(=O)c2cc(OC)c(OC)cc12 (stereo not drawn)	none
Cc1cc(C)n(-c2nc3ccccc3c(=O)n2OCc2ccc(Cl)cc2)n1	CYP2C19 inhib 98
O=C(CC1COc2ccccc2O1)NC1CCCCC1 (stereo not drawn)	none
CC(NC(=O)OCc1ccccc1)C(=O)Oc1cc2oc(=O)cc(-c3ccccc3)c2cc1Cl (stereo not drawn)	Measles CPE 29 (no result: CYP2C9 activ, CYP2C9 inh, CYP2C19 act, CYP2C19 inhib)

Assay outcomes (PubChem)
